Each structure is given as a SMILES string. Hit rate of the full screen: of about 360,000 compounds, about 2,400 (0.67%) were called active. This is one part of a sample in which actives are shown more often than they occur. Values without a mark were called inactive.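 Rule for the calls: active = inhibition above about 55% (limit read from the data); inconclusive = no clear call, values can overlap the other calls; inactive = the rest.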

This assay is described as follows: LAMP-1 surface exposure blockers, TALL-104 cells – cell-based, flow cytometry, MLPCN library, primary screen (AID 651702). The settings on record: TALL-104 LAMP-1 surface exposure, at 10 µM, hits give high values, cells stimulated with thapsigargin and PMA.
As to `CC1=NOC(=O)/C1=C\c1ccccc1`, the inhibition (usually the drop in the measured response relative to a control, in per cent) was -7.3%. In the case of `CCOc1ccccc1Nc1nnc(SCC(=O)NCC2CCCO2)s1` (centres undefined) it was -20.1%; in that of `COc1cc(/C=C2/C(=O)ON=C2C)ccc1OCc1ccccc1F`, 60.6% (active); in that of `Nc1cc(N)nc(SCc2ccc(Cl)cc2)n1`, 0.3%. For the compound `COc1ccc(C2(c3ccc(OC)cc3)NC(=O)N(CC(=O)Nc3cc(C)on3)C2=O)cc1`, the inhibition was 5.1%. In the case of `OC(CN=c1sc2ccccc2n1CC(O)COc1ccccc1)COc1ccccc1` (centres undefined) it was 91.1% (active); in that of `COCCCn1c(SCC(=O)Nc2oc(C)c3c(C)n[nH]c(=O)c23)nc2sc3c(c2c1=O)CCC3`, -0.6%; in that of `CC(=O)NC(c1ccccc1)c1nc(-c2cccc(C(C)C)c2)cs1` (centres undefined), -1.9%. In the case of `COc1ccc(NC(=O)/C(Cl)=C(/Cl)S(=O)Cc2ccc(C)cc2)cn1` (centres undefined) it was 103% (active).

In the case of `Cc1cc(C)n(CCNC(=O)CC2C(=O)NCCN2Cc2ccc(C)o2)n1` (centres undefined), the inhibition was -10.6%. `COc1cccc(NC(=O)C2C(c3ccccc3)C2(Cl)Cl)c1` (centres undefined): the inhibition was 83.9% (active). Consider `COc1ccccc1CN1CCN(Cc2cc(OC)c(OC)cc2OC)CC1`, for which the inhibition is 4.3%. Turning to `O=C(NCc1cccs1)c1ccc(Br)o1`, the inhibition is -0.6%. As for `COC(=O)[C@H](C)[C@H]1C[C@]1(C)[C@H](NC(=O)OCc1ccccc1)c1ccccc1`, the inhibition was 5.6%.

`COc1ccc(-c2[nH]ncc2CN(C)Cc2c(C)n[nH]c2C)c(OC)c1`: the inhibition was -1.2%. In the case of `CCN1CCN(CCNC(=O)c2ccc(/C=C3/Sc4ccccc4N(Cc4cccc(C)c4)C3=O)cc2)CC1` it was 86.2% (active). In the case of `CC(=O)N1CCc2cc(S(=O)(=O)Nc3ccccc3N3CCN(C)CC3)ccc21` it was 3.6%; in that of `CCCS(=O)(=O)N1CCC(CCOc2ccccc2)(C(=O)OCC)CC1`, -2.2%. As to `OC(CNCC1CCCO1)Cn1c2ccc(Br)cc2c2cc(Br)ccc21` (centres undefined), the inhibition was 41.3%. The same measure for `C#CCN1CC(C)/C(=N/O)CC1C` (centres undefined): 0.9%; for `CCCN(CCC)c1nc2c(C)cccn2c(=O)c1/C=C1/SC(=S)N(Cc2ccco2)C1=O`: 57.2% (active). For `COc1ccc(CC(N)c2csc(NC(=O)NC(c3ccccc3)c3ccccc3)n2)cc1` (centres undefined), the inhibition was 11.2%. In the case of `O=C(Cn1ncc2c3ccccc3n(Cc3ccccc3)c2c1=O)NCCCN1CCOCC1` it was 0.7%; in that of `CC(C)Cn1cnc2c(SCc3ccc(Cl)cc3)nc(N)nc21`, 90.1% (active). In the case of `CCOC(=O)C1(CCOC)CCN(Cc2cc3ccccc3s2)CC1` it was 0.4%; in that of `NS(=O)(=O)c1cc(Cl)c(Cl)c(S(N)(=O)=O)c1`, 0.8%.

Consider `Cc1cccc(-c2nc3ccc(C(=O)NCCN4CCN(C)CC4)cc3nc2-c2cccc(C)c2)c1`, for which the inhibition was 57.4% (active). In the case of `O=C(CNCc1ccc(Cl)cc1)Nc1cccc(C(=O)O)c1` it was 2.8%.

In the case of `Cc1cc(C)cc(NC(=O)c2cccc(NC(=O)C3C4CC5OC(=O)C3C5C4)c2)c1` (centres undefined), the inhibition is -3.6%. With `CC(Oc1ccccc1)C(=O)Nc1c2c(nn1-c1ccccc1)CS(=O)C2` (centres undefined), the inhibition was -4%.

As to `CCCCN1C(=O)/C(=C(/C#N)C(N)=O)c2ccccc21`, the inhibition was -1.7%. Regarding `CN1CCN(C2Cc3ccc(Cl)cc3Sc3ccc(F)cc32)CC1` (centres undefined), the inhibition is 63.7% (active). In the case of `O=C(COc1coc(CN2CCN(c3ccccc3)CC2)cc1=O)Nc1ccccc1F` it was 10.5%; in that of `COc1ccc(S(=O)(=O)NCC(c2ccco2)N2CCOCC2)cc1` (centres undefined), -1.5%; in that of `O=C(NCc1cccc(C(F)(F)F)c1)c1ccc2sc(COCCO)nc2c1`, 2.2%. For `Cc1nnc(SCC(=O)N2c3ccccc3C(C)(c3ccc(Cl)cc3)CC2(C)C)s1` (centres undefined), the inhibition was -0.3%. In the case of `Cc1nc(-c2ccc(Cl)cc2)sc1C1(C)CC(c2ccc(Br)cc2)=NO1` (centres undefined) it was 56.1% (active); in that of `CCCCCn1nnnc1C1c2ccccc2C(=O)N1Cc1ccco1` (centres undefined), -4%; in that of `O=C(CSc1ccccc1)Nc1nnc(/C=C/c2ccccc2)s1`, -0.2%.

In the case of `COc1ccc(C(=O)NCC2CCCO2)cc1S(=O)(=O)NCc1ccc(Cl)cc1` (centres undefined), the inhibition is -5.7%. The same measure for `O=C(CC(CC(=O)c1ccccc1)c1ccco1)c1ccccc1`: 4.2%; for `Cc1ccc(NC(=S)N(CCCN2CCCC2)Cc2cccn2Cc2ccc(Cl)cc2)cc1`: 75.2% (active). For the compound `CCOc1ccc(NC(=O)CN(C)C(=O)CCSc2ccc(F)cc2)cc1OCC`, the inhibition was 14.3%. The same measure for `COc1ccc(NC(=O)C(c2ccncc2)n2c(=O)c(-c3cc4ccccc4[nH]3)nc3ccccc32)cc1` (centres undefined): 19.8%; for `COc1ccccc1CN1CCN(C(c2ccccc2)c2ccccc2)CC1`: 69.5% (active); for `Cc1cc2nc3n(c2cc1C)CC1CC(C(=O)NCCC(C)C)N(C)C31` (centres undefined): -4.6%.

With `Cc1cccc(-n2c(Cc3cc(=O)[nH]c(=O)[nH]3)nnc2SCC(=O)Nc2cccc(C(F)(F)F)c2)c1`, the inhibition was -9.1%.

Take `COc1cccc(-c2sc3ccc(OC)cc3c2-c2ccc(OCCN3CCCCC3)cc2)c1`: the inhibition was 14.7%. `COc1cc(OC)c2c(-c3cccc(-c4cccc(N)c4)c3)cc(=O)oc2c1`: the inhibition is 4.4%. In the case of `Cc1ccc(-c2ccnc3nc(Sc4ncc(C(F)(F)F)cc4Cl)nn23)cc1` it was 67.5% (active). In the case of `CCOC(=O)C1(Cc2cccc(OC)c2)CCN(C(C)COC)CC1` (centres undefined) it was -0.5%; in that of `CCOC(=O)Cc1csc(NC(=O)CSc2nnc(-c3cccnc3)n2Cc2ccco2)n1`, 1%; in that of `Cc1ccccc1CSCCNC(=O)c1ccc(N(C)S(=O)(=O)c2ccccc2)cc1`, 6.2%.

Regarding `CCOC(=O)N1CCN(c2cc(C)c([N+](=O)[O-])cc2F)CC1`, the inhibition was -1%. In the case of `Cc1ccccc1CN1C[C@@H]2C[C@@H](c3cn(C)nc3-c3ccccc3)N3CCC[C@@]23C1=O` it was 82.4% (active); in that of `CCN(CC)CCCC(C)n1c2nc(=O)[nH]c(=O)c-2nc2cc(Cl)ccc21` (centres undefined), -0.7%. The same measure for `CCOC(=O)C1(CCOc2ccccc2)CCN(Cc2cc(OC)c(O)cc2Cl)CC1`: 84.5% (active). `Cc1ccccc1OS(=O)(=O)c1cccc([N+](=O)[O-])c1`: the inhibition is -1.4%. In the case of `CC(C)(O)C#Cc1ccc(CN2CCC(CO)(CCc3ccccc3)CC2)cc1` it was -3%; in that of `CC(C)CCN1CCN=C1N(C)C`, -1.5%. Take `COc1ccccc1C(=O)NCCC(=O)NN1C(=O)NC2(CCCCC2)C1=O`: the inhibition was 4%.

Turning to `C[N+](C)(C)CCNC(=O)c1c[nH]c2ccccc12`, the inhibition is -7.5%. Consider `CCCC(=O)NC(=S)Nc1ccc(CN2CCOCC2)cc1`, for which the inhibition is -6.2%. In the case of `O=S(=O)(Nc1ccc2ccccc2c1)N1CCCCC1` it was -2.7%; in that of `Cc1cc(SCC(=O)c2ccccc2)nc(SCC(=O)c2ccccc2)n1`, 78.5% (active).

For `O=C(O)C(F)(F)C(NCc1ccccc1)c1ccccc1` (centres undefined), the inhibition was 2.5%. For `CC(C)(C)c1ccc(C(=O)N2CCN(CCNC(=O)C(=O)Nc3ccc(F)cc3)CC2)cc1`, the inhibition is -0.5%. In the case of `COc1ccc(OC)c(CN2C(=O)CCC2(C)c2nnnn2Cc2ccccc2)c1` (centres undefined) it was -8.5%; in that of `CCCCn1nnnc1C1(C)CCC(=O)N1Cc1ccc(OC)c(OC)c1` (centres undefined), -1.7%. Take `CCn1c(-c2ccoc2C)n[nH]c1=S`: the inhibition is 0.6%. In the case of `CC(=O)Nc1ccc(-c2csc(NC(=O)Nc3ccccc3)n2)cc1` it was 104% (active); in that of `C=CCn1c(CCNC(=O)c2ccccc2F)nnc1SCC(=O)Nc1ccc(OC)cc1`, -1.4%; in that of `CCOc1ccc(C(C)=O)cc1COC(=O)CNC(=O)c1cccs1`, -4.6%.

Regarding `CCC(=O)Nc1c(C)n[nH]c1C`, the inhibition was -0.1%. The same measure for `CCOc1cc(/C=C(\C#N)c2nc(-c3cccs3)c(NC(C)=O)s2)ccc1O`: 69.2% (active); for `CSc1ncccc1C(=O)OCC(=O)N1CCOCC1`: 0.7%; for `CC1CC(C)CN(CCOc2cccc3ccccc23)C1` (centres undefined): 7.6%. The same measure for `CN1CCN(C2=NCCO2)CC1`: -6.4%; for `Cc1cccc(C)c1NC(=O)CCS(=O)(=O)c1cccc2nsnc12`: -2.7%. In the case of `Cc1ccc(C)c(S(=O)(=O)N2CCN(c3ncnc4sccc34)CC2)c1` it was -10.6%.

Regarding `O=C(CS(=O)(=O)c1cn(Cc2ccc(Cl)cc2)c2ccccc12)N1CCOCC1`, the inhibition was -1.9%.

In the case of `O=C(CSc1nnc(-c2ccoc2)o1)N1CCOCC1`, the inhibition is -6.6%. In the case of `Cc1cccc(OCC(O)Cn2c(=N)n(CCN3CCOCC3)c3ccccc32)c1` (centres undefined), the inhibition was 1.7%.

As for `O=C(COC(=O)c1ccccc1SCC(=O)N1CCCC1)Nc1ccccc1OC(F)F`, the inhibition was -7.8%. The same measure for `C#CCN1C(=O)C(O)(CC(=O)c2cc(OC)ccc2OC)c2ccccc21` (centres undefined): -1.2%; for `COc1cccc(CN(C)CC(=O)NCc2ccccc2Cl)c1OC`: -3.5%; for `CC(=O)Nc1ccc(NC(=O)CN2CCCC(C)C2)c(Cl)c1` (centres undefined): 1.3%. The same measure for `C=CCn1c(SCc2csc(C)n2)nc2scc(-c3ccc(C)o3)c2c1=O`: 62.3% (active); for `COc1ccc(C(O)c2nc(-c3ccc(OC)nc3)cs2)cc1` (centres undefined): -0.4%.

The record behind these values is PubChem BioAssay AID651702 (NMMLSC, 2012).
